Screens from PubChem BioAssay.
Compounds with a hit are over-represented: about 12% of the library has one in this group of screens.
Insulin prom inh = TRM-6 insulin promoter activity inhibition; TRM-6 cells (human fetal islet line), insulin promoter-eGFP reporter, imaging; reporter expression induced with tamoxifen; inhibition, % at 2 µM; 130,000 tested, 0.9% active;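 active means inhibition above the mean plus 3 SD, with well images judged a real hit on visual review, cut at about 60% in these data, passing the limit was not always enough; inconclusive means inhibition over the cutoff but images rejected on review; inactive means inhibition not above the cutoff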
ROMK primary = modulates human ROMK potassium channel activity; B-score at 10 µM; 130,000 tested, 2% active; P48048; Tet-inducible ROMK, thallium flux fluorescence; actives lie on both sides;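 active means signal ratio slope over the read window, or its plate-corrected B-score, at least 3 SD from the plate mean, either direction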;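 further: B-score of the F/F0 ratio slope over 7 to 12 s after thallium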
KCC2 mod = KCC2 (human) Cl- transport modulation; Q9H2X9; KCC2 cells, thallium flux FluoZin-2 fluorescence; B-score of Tl+ flux slope (higher = more flux/activation; lower = inhibition) at 10 µM; 190,000 tested, 2.2% active; AID 1456;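 active means thallium flux slope and its plate-corrected score both differing from the plate sample mean at a set confidence after two filtering rounds, in either direction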;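 further: slope of fluorescence scaled to starting intensity during 10 to 20 s after thallium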
Target sequence (Q9H2X9 whole entry, looked up): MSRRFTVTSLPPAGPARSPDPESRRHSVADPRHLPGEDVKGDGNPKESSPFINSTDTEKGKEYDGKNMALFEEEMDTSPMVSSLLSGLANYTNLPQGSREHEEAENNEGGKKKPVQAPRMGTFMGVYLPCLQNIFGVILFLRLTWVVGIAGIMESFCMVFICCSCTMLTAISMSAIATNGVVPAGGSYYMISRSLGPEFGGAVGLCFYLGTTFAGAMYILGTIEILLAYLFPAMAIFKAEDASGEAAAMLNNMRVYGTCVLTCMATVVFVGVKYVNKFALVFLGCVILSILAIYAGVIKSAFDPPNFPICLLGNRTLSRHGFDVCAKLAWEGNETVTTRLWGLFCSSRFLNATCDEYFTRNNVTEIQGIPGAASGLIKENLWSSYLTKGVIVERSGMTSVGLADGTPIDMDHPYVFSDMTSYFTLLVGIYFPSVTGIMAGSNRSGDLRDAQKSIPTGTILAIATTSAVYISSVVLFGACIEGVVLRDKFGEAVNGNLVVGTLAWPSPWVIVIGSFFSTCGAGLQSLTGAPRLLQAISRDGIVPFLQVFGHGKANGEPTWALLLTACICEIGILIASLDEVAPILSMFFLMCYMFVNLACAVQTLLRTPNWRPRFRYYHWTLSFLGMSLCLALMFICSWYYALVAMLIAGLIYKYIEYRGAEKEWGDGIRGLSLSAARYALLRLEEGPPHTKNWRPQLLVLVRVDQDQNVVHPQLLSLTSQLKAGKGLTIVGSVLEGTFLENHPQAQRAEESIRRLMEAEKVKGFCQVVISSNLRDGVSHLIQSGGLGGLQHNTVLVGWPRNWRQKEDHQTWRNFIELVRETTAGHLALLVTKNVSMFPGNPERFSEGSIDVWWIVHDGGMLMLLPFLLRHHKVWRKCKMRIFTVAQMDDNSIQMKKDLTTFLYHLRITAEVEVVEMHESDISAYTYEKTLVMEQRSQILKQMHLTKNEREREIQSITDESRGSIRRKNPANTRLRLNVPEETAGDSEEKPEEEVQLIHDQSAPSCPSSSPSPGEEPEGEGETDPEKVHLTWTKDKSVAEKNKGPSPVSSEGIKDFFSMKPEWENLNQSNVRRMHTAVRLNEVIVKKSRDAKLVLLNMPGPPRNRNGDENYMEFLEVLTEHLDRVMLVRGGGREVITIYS
L major viab = inhibitors of Leishmania major promastigote growth; inhibition, % at 10 µM; 200,000 tested, 9% active; Leishmania major promastigotes, resazurin fluorescence viability; in the data active means inhibition above about 50%;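 further: promastigotes grown with compound for 44 hours at 28 °C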
WT yeast gro inh = growth inhibition of WT yeast, mitochondrial fusion screen | 190,000 tested, 2.1% active | AID 1362 | mitochondrial fusion phenotypic screen, WT strain | inhibition, % at 10 µM; in the data active means inhibition above about 58%; tested in S. cerevisiae
Insulin prom up = MIN6 insulin promoter up-regulation; MIN6 insulin promoter-GFP reporter, high-content imaging; stronger effect = higher value; 190,000 tested, 0.3% active; z-score at 5 µM; AID 1625;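 active means z-score above 3 at 5 µM with at least 500 cells counted in the well; inconclusive means wells under 500 cells, flagged as cytotoxic or low count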
L major 1uM = blocks Leishmania major promastigote growth at 1 uM, repeat screen | shares compounds with L major viab | L. major promastigote growth, resazurin fluorescence, 48 h | inhibition, % at 1 µM | 1,100 tested, 13% active;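 active means inhibition above about 50% in both repeat tests, limit read from the data; inconclusive means one repeat under the set limit, the other over it; inactive means both repeats under the set limit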
The depositor's hits bear a star; ? = inconclusive; . = no result shown.

SMILES	Insulin prom inh	ROMK primary	KCC2 mod	L major viab	WT yeast gro inh	Insulin prom up	L major 1uM
Clc1cccc(/C=N/Nc2ncnc3ccccc23)c1	.	.	-0.583	34.9	10.4	-0.46	.
Cc1cccc(CSc2cccc3cccnc23)c1	50.0	.	19*	100.3*	64.7	.	-9.0
N#Cc1cc(Oc2cccc3cccnc23)c(-n2nnc3ccccc32)cc1C#N	.	0.00606	-0.0356	68.7*	10.1	-0.87	-10.3
Cn1nc([N+](=O)[O-])nc1Sc1nnc(-c2ccccc2)o1	31.0	-1.42	.	99.3*	-3.4	?	-2.2
Cc1ccc(C)c(NC(=O)CSc2nnc(-c3ccccc3)o2)c1	.	.	-2.03	-8.1	-1.3	-1.68	.
CN(C)S(=O)(=O)c1cccn1-c1ncc(C(F)(F)F)cc1Cl	50.0	.	1.28	100.2*	-11.8	.	29.4
COn1c(=O)c(=O)n(O)c2ccccc21	-34.1	.	0.648	-0.1	14.5	-0.31	.
CC1(C)Cc2ccccc2C(NNC(=O)c2ccccn2)=N1	0.0	-0.624	-0.195	98.1*	20.5	-0.16	-7.3
COc1cc2c(cc1NCc1ccccn1)oc1ccccc12	-7.9	-0.252	-0.0406	72.7*	12.8	.	-16.0
CCOC(=O)CNc1c(-c2ccc(OC)cc2)nc2ccc(Cl)cn12	61.9	-0.953	-0.0843	6.2	-3.3	.	.
CCN(CC)c1ccc(NC(=O)CN2CCN(S(=O)(=O)c3cc(Cl)ccc3OC)CC2)cc1	-3.2	-1.93	-0.54	54.2*	26.3	-0.35	65.7*
CCOC(=O)CCn1nc(-c2ccc(C)cc2)c2ccccc2c1=O	-13.3	-0.793	-2.41	14.2	6.4	-0.05	.
CC1=C(OC(=O)C(C)(C)C)C(C)(C)C(c2ccccc2)OC1=O (stereo not given)	-5.3	-0.121	0.0463	55.5*	-0.8	-0.02	-0.4
CCOc1ccc(S(=O)(=O)N2Cc3ccccc3CC2C(=O)NCCCn2ccnc2)cc1 (stereo not given)	.	.	-1.06	98.2*	-6.4	-1.58	-7.6
CCOc1ccc(NC(=O)c2cn(-c3ccc(OCC)cc3)c(=O)c3cc(OC)c(OC)cc23)cc1	-2.7	.	0.00425	88.5*	20.7	-0.63	-9.0
COC(=O)c1ccc(CN(Cc2ccc(C(=O)OC)o2)C(C)(C)C)o1	-56.2	-0.081	.	97.1*	0.8	-0.12	-11.7
CSCc1cc(N2CCOCC2)nc(-c2ccccc2)n1	9.1	-0.746	-0.0133	-7.5	-0.6	-1.02	.
O=C(/C=C/c1ccccc1[N+](=O)[O-])Nc1ccccc1	.	0.0891	-0.0581	6.5	7.1	-0.19	.
COc1ccc(-n2c(NN)nc3sc4c(c3c2=O)CCCC4)cc1	.	1.36	1.02	0.8	9.3	-0.66	.
COc1cc2c(cc1OC)C(c1ccc(-c3ccccc3Cl)o1)=NCC2	-46.4	-1.68	-0.264	68.1*	66.8	-1.16	2.5
CC(C)(C)C(=O)[C@@H]1[C@@H]2C(=O)N(Cc3ccccc3)C(=O)[C@@H]2[C@H]2c3ccccc3C=CN12	-40.6	-1.11	-0.167	68.4*	22.2	0.16	-7.6
Cc1cc(C)cc(NC(=O)NN2C(C)CCCC2C)c1 (stereo not given)	.	0.552	-0.0779	12.1	13.5	-0.55	.
Clc1ccc(CN2C3=NCCCN3c3ccccc32)cc1	-136.4	-1.7	.	100.2*	-3.2	.	-10.2
CN1CCN(C(c2ccc(F)cc2)c2nnnn2Cc2cccs2)CC1 (stereo not given)	.	.	0.404	-6.6	-14.8	0.12	.
Cc1ccc(S(=O)(=O)N/N=c2\oc3ccccc3cc2C(=O)Nc2cccc(C)c2)cc1	-11.1	.	1.27	71.2*	-16.6	-0.12	-17.4
SMILES	Insulin prom inh	ROMK primary	KCC2 mod	L major viab	WT yeast gro inh	Insulin prom up	L major 1uM
C=C(C)c1cccc(C(C)(C)NC(=O)N(C)C2CCN(C)CC2)c1	-260.0	0.139	0.312	97.7*	17.2	.	2.4
N#CC1=C(Nc2ccccc2)SC=C(c2ccc(Cl)c(Cl)c2)N=C1N1CCOCC1	-86.7	.	.	99.9*	0.3	0.16	-13.8
O=C(c1cnc2ccccc2n1)N1CCN(c2ccc(C(F)(F)F)cn2)CC1	.	.	0.297	.	.	.	.
CCC(=O)N1CCN(c2ccc(OC)cc2[N+](=O)[O-])CC1	-12.5	.	.	-2.4	4.7	0.28	.
Cc1cc(NS(=O)(=O)c2ccc(NC(=O)C(c3ccccc3)c3ccccc3)cc2)no1	-4.3	1.53	-0.815	-16.5	-4.9	-0.04	.
OCCSc1nc(-c2ccccc2)nc2c1CCC2	61.1	-2.01	-1.21	51.9*	-6.2	-0.27	-13.0
COc1ccc(OCCOC(=O)c2cccs2)cc1	.	.	.	-1.6	2.6	-0.29	.
